Screening results: PubChem BioAssay, several laboratories
Sampled rows, rich in hits. Any-hit rate of the full collection: about 2.9%.
PP1 inh: blocks human PP1-alpha phosphatase, a PP5 counter-screen; P62136; purified PP1alpha, OMFP fluorescence; inhibition, % at 6.7 µM; 320,000 compounds, 0.9% hits; AID 2235;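 active means inhibition above the mean inhibition of all tested compounds plus 3 SD, computed separately for each screening campaign, cut at about 15% in these data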
Target sequence (P62136 whole entry, looked up): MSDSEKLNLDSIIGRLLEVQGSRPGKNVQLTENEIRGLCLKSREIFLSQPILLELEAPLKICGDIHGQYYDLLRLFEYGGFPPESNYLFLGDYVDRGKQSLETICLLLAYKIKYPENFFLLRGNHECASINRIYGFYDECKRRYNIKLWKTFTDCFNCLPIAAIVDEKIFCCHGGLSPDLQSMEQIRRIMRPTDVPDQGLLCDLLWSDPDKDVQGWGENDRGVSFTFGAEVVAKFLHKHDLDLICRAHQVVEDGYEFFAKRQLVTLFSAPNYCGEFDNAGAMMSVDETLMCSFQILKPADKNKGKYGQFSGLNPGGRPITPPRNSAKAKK
NadD inh: inhibitors of Staphylococcus aureus NadD; 360,000 compounds, 0.78% hits; inhibition, % at 20 µM; AID 602399; purified NadD enzyme, colorimetric absorbance read-out; in the data active means inhibition above about 26%
Beta2AR agonist: human beta-2 adrenergic receptor agonism by FAP; Am2.2-beta2AR cells, FAP receptor internalization, flow cytometry; 340,000 compounds, 0.43% hits; response, % (concentration not given with the values);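 active means response above a set limit, near 3 SD of response in nonfluorescent compounds, cut at about 42% in these data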
Granule exo inh: blocks lytic granule exocytosis; TALL-104 LAMP-1 surface exposure, flow cytometry; cells stimulated with thapsigargin and PMA; inhibition, % at 10 µM; 360,000 compounds, 0.66% hits;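 active means inhibition above about 55%, limit read from the data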
GRK2 aptamer HTS: blocks RNA aptamer binding to human GRK2 | AID 488847 | bead flow cytometry, FAM-aptamer displacement from GRK2 | inhibition of aptamer binding, % at 10 µM | 330,000 compounds, 0.59% hits | P25098;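 active means inhibition of aptamer binding above 40%, roughly 3 SD of noise, on plates passing a quality check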;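 further: median bead fluorescence of bound FAM aptamer so fluorescent compounds give negative values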
NadD conf: NadD (S. aureus) inhibition, single concentration confirmation | shares compounds with NadD inh | purified S. aureus NadD, colorimetric enzyme assay | inhibition, % at 20 µM | 2,000 compounds, 13% hits; in the data active means inhibition mostly above about 42%, no sharp cut-off; inactive means mostly below about 42%
Of the large screens only hits and unclear results are named; the others gave an inactive call (follow-up assays come after a bar, where shown); ! = not confirmed by another sample.

C#CCOCCOCCOCCNc1nc(N2CCN(C(=O)[C@H]([C@@H](C)CC)n3cc([C@@H](N)Cc4ccc(O)cc4)nn3)CC2)nc(N2CCN(C(=O)[C@H](Cc3cc4ccccc4[nH]3)n3cc([C@@H](N)C(C)CC)nn3)CC2)n1 (some centres undefined)	none (no result: NadD inh, Beta2AR agonist, Granule exo inh)
CN(C)CCCN(C(=O)c1ccc(S(=O)(=O)N2CCc3ccccc32)cc1)c1nc2ccc(Cl)cc2s1	NadD inh 52 | NadD conf inactive
O=c1[nH]c(CN2CCN(c3ccc(O)cc3)CC2)nc2scc(-c3ccc(Cl)cc3)c12	NadD inh 37 | NadD conf inactive
COc1ccc(CCNC(=O)C(=O)NCc2ccc(Cl)cc2)cc1OC	none
COCc1cc(=O)[nH]c2cc(NC(=O)C3CC3)c(C)cc12	none
C=CCOc1ccc(CNn2c(C)n[nH]c2=S)cc1OC	none
Cc1ccc(-c2nc(CS(=O)CC(=O)NCCN3CCCC3)c(C)o2)cc1 (centres undefined)	none
COc1ccc(C2CC(c3cccs3)=NN2C(=O)CSc2nc3c(cnn3-c3ccccc3)c(=O)[nH]2)cc1 (centres undefined)	NadD inh 40 | NadD conf inactive
Cc1ccc(C)c(NC(=O)COC(=O)CCC(=O)c2cccs2)c1	none
Cc1sc2nc(C3CC3)nc(N3CCN(S(=O)(=O)c4ccc(F)cc4)CC3)c2c1C	NadD inh 35 | NadD conf inactive
Cc1ccnc(NC(=O)c2cccc([N+](=O)[O-])c2C)c1	none
CCOc1ccc(CCN2C(=O)C(=O)N([C@@H](Cc3ccc(O)cc3)CN3CCC[C@H]3CN3C(=O)C(=O)NC[C@@H]3Cc3ccccc3)C[C@@H]2Cc2ccc(O)cc2)cc1	NadD inh 30 (no result: PP1 inh, Beta2AR agonist, GRK2 aptamer HTS) | NadD conf inactive
CC(C)(C)S(=O)N1Cc2cc(C(=O)Nc3ccc(-c4ccccc4)cc3)nc(-c3cccc(-c4cc5ccccc5o4)c3)c2[C@@H]1CCO (some centres undefined)	NadD inh 35 (no result: PP1 inh, Beta2AR agonist, GRK2 aptamer HTS) | NadD conf inactive
COc1ccc(OC)c(NC(=O)CS(=O)(=O)c2ccccc2)c1	none
Oc1ccc(C=Nc2ccc(N3CCOCC3)cc2)c(O)c1	none
C=CCNC(=O)c1ccccc1NS(=O)(=O)c1ccc(OC)c(C(=O)N2CCOCC2)c1	none
C#Cc1ccc([C@@H]2C=C(C(=O)NCc3ccccc3)O[C@H](OCCCCO)C2)cc1	NadD inh 39 | NadD conf inactive
Cc1noc(C)c1COc1ccccc1C(=O)N1CCN(S(=O)(=O)c2ccccc2C(F)(F)F)CC1	none
CN(C(=O)N1CCN(c2ccccn2)CC1)c1ccccc1	none
CS(=O)(=O)N1CCc2cc(-c3csc(NC(=O)C(c4ccccc4)c4ccccc4)n3)ccc21	NadD inh 30 | NadD conf inactive
Cn1c2ccccc2c(=O)c2ccc(NCCc3cccs3)cc21	NadD inh 36 (no result: PP1 inh) | NadD conf inactive
CCC1(CC)N=C(c2ccccc2)C(=S)N1	none
O=C(Cc1cccs1)NNC(=S)NC(=O)c1ccccc1	none
O=C(c1ccccc1NS(=O)(=O)c1ccc(Br)s1)N1CCCC1	none
Cc1cccc(NC(=O)c2nc[nH]c2C(=O)Nc2ccccc2[N+](=O)[O-])c1	NadD inh 31 | NadD conf inactive
O=S(=O)(NCCN1CCCC1)c1ccc(Br)cc1	none
Cc1ccsc1/C=C/c1ccc2ccccc2n1	none
Cc1cccn2c(=O)c3cc(C#N)c(=NC(=O)c4ccccc4)n(Cc4ccco4)c3nc12	NadD inh 32! | NadD conf inactive
CC(C)n1c(-c2ccc(C(C)(C)C)cc2)n[nH]c1=S	NadD inh 29 | NadD conf inactive
Cc1c(C(=O)OCC(O)=C(C#N)c2nc3ccccc3[nH]2)oc2ccc(Br)cc12	NadD inh 37 (no result: PP1 inh, GRK2 aptamer HTS) | NadD conf inactive
COc1cccc(/C=N/Nc2nc3ccccc3[nH]2)c1O	none
CCCn1c(=O)c(C(=O)NNC(=O)c2ccccc2Cl)c(O)c2ccccc21	none
O=C(N/N=C/c1coc2ccccc2c1=O)c1cn(-c2ccccc2)nc1-c1ccc(F)cc1	NadD inh 34 | NadD conf inactive
CC(C)(C)c1ccc(C(=O)Nc2nonc2-c2nc3ccccc3[nH]2)cc1	NadD inh 55, Granule exo inh inconclusive | NadD conf inactive
Nc1cc2nc[nH]c2cc1N	NadD inh 39 (no result: PP1 inh, GRK2 aptamer HTS) | NadD conf inactive
Cc1ccc(OCC(=O)Nc2nnc(S(=O)(=O)N3CCCCC3)s2)cc1	NadD inh 49 | NadD conf inactive
CC(=O)[C@]1(O)Cc2c(O)c3c(c(O)c2[C@@H](O[C@H]2C[C@H](N)[C@H](O)[C@H](C)O2)C1)C(=O)c1ccccc1C3=O	none (no result: NadD inh, Beta2AR agonist, Granule exo inh)
COc1ccc(Cc2nnc(NC(=O)CS(=O)(=O)Cc3ccccc3)s2)cc1	none
Cc1cccc2sc(NNC(=O)c3cc(-c4cccs4)nc4ccccc34)nc12	NadD inh 49 | NadD conf 48
S=c1[nH]nc(-c2ccncc2)n1/N=C/c1cn(-c2ccccc2)nc1-c1ccc(Cl)cc1	NadD inh 45 | NadD conf inactive
O=CN1CCN(C(C(=O)NC2CCCCC2)c2cc3c(cc2[N+](=O)[O-])OCO3)CC1 (centres undefined)	none
O=C(/C=C/c1ccco1)c1ccc(NC(=O)C23CC4CC(CC(C4)C2)C3)cc1	NadD inh 33 | NadD conf inactive
COc1ccc(C2CC(c3cccs3)=NN2C(=O)CSc2nc(=O)n3ccc(C)cc3n2)cc1 (centres undefined)	NadD inh 46 | NadD conf inactive
N#C/C(=C\c1ccc(-c2ccccc2[N+](=O)[O-])o1)C(=O)Nc1nc(-c2cccs2)cs1	PP1 inh 16, NadD inh 34, GRK2 aptamer HTS 56 | NadD conf inactive
